Data reported in the supplement of paper PMC12350171.
Where a name gives a salt, the structure may show the parent alone.

Key:
Settings in all cases: 20 µM
[1] = system: Salmonella enterica typhimurium; assay: growth AUC normalised to DMSO control (fraction of control); higher = less growth inhibition, active = hit call of the paper
Outline: (§1)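 After two anaerobic passages, pathogens were added at a starting OD578 of 0.01 to pre-reduced mGAM plates holding compound at 20 μM with 1% DMSO; hemin and NAD were supplemented for Haemophilus parainfluenzae. Sealed with breathable membranes, plates were read at OD578 hourly for 24 h, in three biological replicates. The trapezoidal rule, applied up to the exponential-to-stationary transition, gave the growth-curve AUC, which was normalised to DMSO controls on the same plate.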

Shigella flexneri = assay: as above
Outline: as §1

Vibrio cholerae = assay: as above
Outline: as §1

[2] = system: Yersinia pseudotuberculosis; assay: as above
Outline: as §1

P. vulgatus RND KO = assay: growth AUC normalised to DMSO control (median) (fraction of control); higher = less growth inhibition, active = hit call of the paper
Outline: (§2)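 Area under the growth curve, calculated by the trapezoidal rule up to entry into stationary phase, was normalised to vehicle wells on the same plate. Strains had been passaged twice overnight without oxygen and then grown in mGAM in 96-well plates from OD578 0.01, each with an approved-drug library compound at 20 μM in 1% DMSO. OD578 was read hourly over 24 h in an anaerobic incubator, and the median of three biological replicates is given.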

P. vulgatus WT = assay: as above
Outline: as §2

[3] = system: S. enterica typhimurium WT; assay: as above
Outline: as §2

[4] = system: S. enterica typhimurium tolC KO; assay: as above
Outline: as §2

Measured: growth AUC normalised to DMSO control
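Wherever growth AUC normalised to DMSO control (median) is given: active when median AUC fell below 0.1.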

O=C(CCCN1CCC(O)(c2ccc(Br)cc2)CC1)c1ccc(F)cc1 [Bromperidol]
inactive: [1] 1.02 | Shigella flexneri 0.984 | Vibrio cholerae 0.999 | [2] 0.997 | P. vulgatus RND KO 0.999 | P. vulgatus WT 1.01 | [3] 0.998 | [4] 0.974

CCN[C@H]1C[C@H](C)S(=O)(=O)c2sc(S(N)(=O)=O)cc21 [Dorzolamide hydrochloride]
inactive: [1] 1.02 | Shigella flexneri 1.04 | Vibrio cholerae 1.04 | [2] 1.03 | P. vulgatus RND KO 1.05 | P. vulgatus WT 1.05 | [3] 1 | [4] 1.01

COc1ccc(C(=O)c2ccccc2O)c(O)c1 [Dioxybenzone]
inactive: [1] 0.977 | Shigella flexneri 0.983 | Vibrio cholerae 0.909 | [2] 0.982 | P. vulgatus RND KO 0.981 | P. vulgatus WT 1.01 | [3] 0.993 | [4] 0.951

CN1CCN(CC(=O)N2c3ccccc3C(=O)Nc3cccnc32)CC1 [Pirenzepine dihydrochloride]
inactive: [1] 0.993 | Shigella flexneri 1 | Vibrio cholerae 0.988 | [2] 1.01 | P. vulgatus RND KO 1 | P. vulgatus WT 0.98 | [3] 0.999 | [4] 1

CN[C@@H]1[C@@H](O)[C@@H](O[C@@H]2[C@@H](O)[C@H](O[C@H]3OC(CN)=CC[C@H]3N)[C@@H](N)C[C@H]2N)OC[C@]1(C)O [Sisomicin sulfate]
inactive: [1] 1 | Shigella flexneri 0.986 | Vibrio cholerae 0.996 | [2] 0.982 | P. vulgatus RND KO 0.994 | P. vulgatus WT 1 | [3] 1 | [4] 1.01

Cc1cc(C(C)(C)C)cc(C)c1CC1=NCCN1 [Xylometazoline hydrochloride]
inactive: [1] 1.03 | Shigella flexneri 0.999 | Vibrio cholerae 0.999 | [2] 0.989 | P. vulgatus RND KO 1.02 | P. vulgatus WT 1.02 | [3] 0.995 | [4] 0.989

C[C@]12CCC(=O)C=C1CC[C@@H]1[C@@H]2[C@@H](O)C[C@@]2(C)[C@H]1CC[C@]2(O)C(=O)CO [Hydrocortisone]
inactive: [1] 0.983 | Shigella flexneri 0.969 | Vibrio cholerae 0.97 | [2] 1.01 | P. vulgatus RND KO 0.98 | P. vulgatus WT 0.994 | [3] 0.999 | [4] 0.996

C[C@H](N)[C@H](O)c1cccc(O)c1 [Metaraminol bitartrate]
inactive: [1] 0.992 | Shigella flexneri 0.972 | Vibrio cholerae 0.984 | [2] 1.01 | P. vulgatus RND KO 0.993 | P. vulgatus WT 0.989 | [3] 0.994 | [4] 1

CCCC1O[C@@H]2C[C@H]3[C@@H]4CCC5=CC(=O)C=C[C@]5(C)[C@H]4[C@@H](O)C[C@]3(C)[C@]2(C(=O)CO)O1 (some centres not stated) [Budesonide]
inactive: [1] 0.978 | Shigella flexneri 0.995 | Vibrio cholerae 0.987 | [2] 0.989 | P. vulgatus RND KO 0.968 | P. vulgatus WT 0.999 | [3] 0.991 | [4] 0.984

NCCCCCC(=O)O [Aminocaproic acid]
inactive: [1] 0.999 | Shigella flexneri 1.06 | Vibrio cholerae 1.07 | [2] 1.02 | P. vulgatus RND KO 1.07 | P. vulgatus WT 1.1 | [3] 1.02 | [4] 1

CCOC(=O)C1=C(COCCN)NC(C)=C(C(=O)OC)C1c1ccccc1Cl (configuration not stated) [Amlodipine]
inactive: [1] 0.997 | Shigella flexneri 0.99 | Vibrio cholerae 0.985 | [2] 1.01 | P. vulgatus RND KO 1.02 | P. vulgatus WT 1.02 | [3] 1.02 | [4] 1.01

CCCCN(CCCC)CCC(O)c1cc2c(Cl)cc(Cl)cc2c2cc(C(F)(F)F)ccc12 (configuration not stated) [Halofantrine hydrochloride]
inactive: [1] 0.944 | Shigella flexneri 1.04 | Vibrio cholerae 1.06 | [2] 1.03 | P. vulgatus RND KO 1.06 | P. vulgatus WT 1.11 | [3] 1.02 | [4] 1.01

Nc1cc(-c2ccncc2)c[nH]c1=O [Amrinone]
inactive: [1] 1.01 | Shigella flexneri 1.06 | Vibrio cholerae 1.07 | [2] 1 | P. vulgatus RND KO 1.05 | P. vulgatus WT 1.06 | [3] 1 | [4] 1.02

NC(=O)N1c2ccccc2C=Cc2ccccc21 [Carbamazepine]
inactive: [1] 0.997 | Shigella flexneri 0.996 | Vibrio cholerae 0.999 | [2] 1 | P. vulgatus RND KO 1 | P. vulgatus WT 1.04 | [3] 0.998 | [4] 0.999

CN(C)C(=O)C(CCN1CCC(O)(c2ccc(Cl)cc2)CC1)(c1ccccc1)c1ccccc1 [Loperamide hydrochloride]
inactive: [1] 0.997 | Shigella flexneri 0.972 | Vibrio cholerae 0.981 | [2] 0.988 | P. vulgatus RND KO 1 | P. vulgatus WT 1.01 | [3] 1 | [4] 0.987

C[N+]1(C)CCC(OC(=O)C(O)(c2ccccc2)C2CCCC2)C1 (configuration not stated) [Glycopyrrolate bromide]
inactive: [1] 1.02 | Shigella flexneri 1 | Vibrio cholerae 1.01 | [2] 1.01 | P. vulgatus RND KO 1 | P. vulgatus WT 0.984 | [3] 1 | [4] 0.993

NC(=O)N1c2ccccc2CC(=O)c2ccccc21 [Oxcarbazepine]
inactive: [1] 0.971 | Shigella flexneri 0.952 | Vibrio cholerae 0.981 | [2] 0.992 | P. vulgatus RND KO 0.989 | P. vulgatus WT 0.995 | [3] 0.999 | [4] 1

CN1C2CCCC1CC(NC(=O)c1nn(C)c3ccccc13)C2 (configuration not stated) [Granisetron]
inactive: [1] 1 | Shigella flexneri 1.02 | Vibrio cholerae 1.01 | [2] 1 | P. vulgatus RND KO 1 | P. vulgatus WT 0.987 | [3] 0.982 | [4] 1

NS(=O)(=O)c1cc2c(cc1C(F)(F)F)NCNS2(=O)=O [Hydroflumethiazide]
inactive: [1] 1.01 | Shigella flexneri 1.01 | Vibrio cholerae 0.998 | [2] 0.998 | P. vulgatus RND KO 1.02 | P. vulgatus WT 0.986 | [3] 1.01 | [4] 1.01

C=CCOc1ccccc1OCC(O)CNC(C)C (configuration not stated) [Oxprenolol hydrochloride]
inactive: [1] 0.993 | Shigella flexneri 1.02 | Vibrio cholerae 1.03 | [2] 1 | P. vulgatus RND KO 0.998 | P. vulgatus WT 1 | [3] 0.997 | [4] 0.994

CN(Cc1ccc(C(C)(C)C)cc1)Cc1cccc2ccccc12 [Butenafine hydrochloride]
inactive: [1] 0.974 | Shigella flexneri 0.968 | Vibrio cholerae 0.926 | [2] 0.99 | P. vulgatus RND KO 0.967 | P. vulgatus WT 0.96 | [3] 0.995 | [4] 0.957

CCCNC(C)C(=O)Nc1ccccc1C (configuration not stated) [Prilocaine hydrochloride]
inactive: [1] 0.987 | Shigella flexneri 1 | Vibrio cholerae 1 | [2] 0.998 | P. vulgatus RND KO 0.99 | P. vulgatus WT 1 | [3] 0.992 | [4] 0.993

CN1CCN2c3ccccc3Cc3ccccc3C2C1 (configuration not stated) [Mianserine hydrochloride]
inactive: [1] 0.986 | Shigella flexneri 0.986 | [2] 0.956 | P. vulgatus RND KO 1.03 | P. vulgatus WT 1.03 | [3] 0.994 | [4] 1
active: Vibrio cholerae 0.868

C[C@@](Cc1ccc(O)c(O)c1)(NN)C(=O)O [Carbidopa]
inactive: [1] 0.994 | Shigella flexneri 0.948 | Vibrio cholerae 0.996 | [2] 0.972 | P. vulgatus RND KO 0.99 | P. vulgatus WT 0.993 | [3] 1 | [4] 1.01

NNC(=O)c1ccncc1 [Isoniazid]
inactive: [1] 1.02 | Shigella flexneri 1.04 | Vibrio cholerae 1.05 | [2] 0.942 | P. vulgatus RND KO 1.04 | P. vulgatus WT 1.07 | [3] 1.01 | [4] 0.989

CC(C)(C)NCC(O)c1ccc(O)c(CO)c1 (configuration not stated) [Salbutamol]
inactive: [1] 0.985 | Shigella flexneri 0.97 | Vibrio cholerae 0.984 | [2] 0.985 | P. vulgatus RND KO 0.985 | P. vulgatus WT 0.956 | [3] 0.992 | [4] 0.997

COc1cc(C(=O)NS(=O)(=O)c2ccccc2C)ccc1Cc1cn(C)c2ccc(NC(=O)OC3CCCC3)cc12 [Zafirlukast]
inactive: [1] 0.961 | Shigella flexneri 0.982 | Vibrio cholerae 0.966 | [2] 0.988 | P. vulgatus RND KO 0.84 | P. vulgatus WT 0.891 | [3] 1.01 | [4] 0.962

CC(=O)O[C@H]1C(=O)[C@@]2(C)[C@H]([C@H](OC(=O)c3ccccc3)[C@]3(O)C[C@H](OC(=O)[C@H](O)[C@@H](NC(=O)c4ccccc4)c4ccccc4)C(C)=C1C3(C)C)[C@]1(OC(C)=O)CO[C@@H]1C[C@@H]2O [Paclitaxel]
inactive: [1] 1.02 | Shigella flexneri 1.01 | Vibrio cholerae 1.02 | [2] 0.998 | P. vulgatus RND KO 0.881 | P. vulgatus WT 0.8 | [3] 1.01 | [4] 1.02

CN1CCN(CCCN2c3ccccc3Sc3ccc(C(F)(F)F)cc32)CC1 [Trifluoperazine dihydrochloride]
inactive: [1] 1.03 | Shigella flexneri 1.04 | Vibrio cholerae 1.01 | [2] 1.04 | P. vulgatus RND KO 0.974 | P. vulgatus WT 0.941 | [3] 1.02 | [4] 0.929
